# Where “and” joins values, the source holds several entries; their conditions need not be identical. Identical values can stand only once. Some compounds were tested as several samples or in several runs, with calls that do not always agree. Calls of active or inactive are those of the source. How the source made its calls: active means hit-call score of the fitted dose curve at least 0.9, where 1 is the maximum; inactive means score below 0.9.
# Read-out: Tissue Factor, F3 (gene 2152)
# Experiment: BSK_LPS_TissueFactor: BioMAP Diversity Plus: LPS Assay for Tissue Factor Biomarker Activity (AID 2283084)
# Conditions: primary human HUVEC with PBMC; actives raise or lower the signal
# Description: BSK_LPS is a cell-based, multiplexed-readout assay that uses umbilical vein endothelium and peripheral blood mononuclear cells, a human vascular primary cell co-culture, with measurements taken at 24 hours after chemical dosing in a 96-well plate.BSK_LPS_TissueFactor is an assay component measured in the BSK_LPS assay. It measures CD142 Tissue Factor antibody related to regulation of gene expression using ELISA technology.Data from the assay component BSK_LPS_TissueFactor was analyzed into 1 assay endpoint. This assay endpoint, BSK_LPS_TissueFactor, was analyzed with bidirectional fitting relative to DMSO as the negative control and baseline of activity. Using a type of binding reporter, gain or loss-of-signal activity can be used to understand changes in the signaling as they relate to the gene F3. Furthermore, this assay endpoint can be referred to as a primary readout, because this assay has produced multiple assay endpoints where this one serves a signaling function. To generalize the intended target to other relatable targets, this assay endpoint is annotated to the cytokine intended target family, where the subfamily is coagulation factor.
# The levels of cell surface (or secreted, indicated by the prefix "s") biomarker endpoints were measured by ELISA. Overt cytotoxicity to cells in confluent adherent cultures (all systems other than the BT system) was assessed by measuring total protein levels using sulforhodamine B (SRB) staining in parallel cultures at the time of biomarker measurements, indicated as SRB endpoints. For proliferation assays for adherent cell types, individual cell types are cultured at sub-confluence and relative cell numbers quantified by SRB staining at time points optimized for each system (48 h: 3C and CASM3C systems; 72 h: BT and HDF3CGF systems; 96 h: SAg system). SRB was performed by staining cells with 0.1% SRB after fixation with 10% TCA and reading wells at 560 nm.Viability and proliferation of PBMC (T cells) was quantified by Alamar Blue reduction for the SAg and BT systems. For PBMC viability (referred to as PBMC Cytotoxicity within the assay endpoint names), cells were plated (75,000/well in a 96-well plate) and then chemical samples added for 1 h before addition of activators, SEB and TSST-1 (20 ng/mL final concentration each). Cells were incubated for 90 h. Then, Alamar Blue (20 uL/well) (Invitrogen, Cat DAL1100) was added for 6 h, and the plates were read with a fluorescence microplate reader at 546/580 nm (excitation/emission). For PBMC proliferation, cells were plated and activated as above but incubated for only 16 h prior to addition of Alamar Blue. Plates were read after 6 h.
Compound,outcome,AC50
O=C(Cl)C(F)(F)C(F)(F)C(F)(F)C(F)(F)C(F)(F)C(F)(F)F,inactive,
O=S(=O)(OCC(F)(F)F)C(F)(F)C(F)(F)C(F)(F)C(F)(F)F,inactive,9.88 µM (active)
O=C1C=CC(=O)N1c1ccc(Cc2ccc(N3C(=O)C=CC3=O)cc2)cc1,,5.57 µM (active)
OCC(F)(F)C(F)(F)C(F)(F)C(F)(F)C(F)(F)C(F)(F)C(F)(F)C(F)(F)CO,inactive,
CCOC(=O)CC(=O)C(F)(F)C(F)(F)F,inactive,
NC(O)(C(F)(F)F)C(F)(F)F,inactive,
CNS(=O)(=O)C(F)(F)C(F)(F)C(F)(F)C(F)(F)C(F)(F)C(F)(F)C(F)(F)C(F)(F)F,inactive,
C=C(C)C(=O)OCC(F)(F)C(F)(F)C(F)(F)C(F)F,inactive,
Cc1cc(C)c(O)c(C(C)(C)C)c1,,30.8 µM (active)
CC(C)CCCC(C)CCO (stereo not given),inactive,
O=C(O)C(F)(F)C(F)(F)C(F)(F)OC(F)(F)F,inactive,
O=S(=O)(Cl)C(F)(F)C(F)(F)C(F)(F)C(F)(F)C(F)(F)C(F)(F)C(F)(F)C(F)(F)F,inactive,
O=C(O)CCC(F)(F)C(F)(F)C(F)(F)F,inactive,
Nc1cc([N+](=O)[O-])cc(Cl)c1O,inactive,
C=CC(=O)OCCC(F)(F)C(F)(F)C(F)(F)C(F)(F)F,inactive,30 µM (active)
O=C(F)C1(F)C(F)(F)C(F)(F)C(F)(F)C(F)(F)C1(F)F,inactive,
CCN(CC)c1ccc2c(c1)Oc1cc(N(CC)CC)ccc1C21OC(=O)c2ccccc21,,10 µM (active)
Cc1cnccn1,inactive,
Cc1cc(O)c(C(C)(C)C)cc1C(C)(C)C,,5.3 µM (active)

Compound,outcome,AC50
CCOC(C=C(C)CCC=C(C)C)OCC,,30.5 µM (active)
CCN=C1C=CC(=C(c2ccc(N(CC)CC)cc2)c2ccc(N(CC)CC)cc2)c2ccccc21,,1.6 µM (active) and 1.55 µM (active)
O=C(O)CCC(F)(F)C(F)(F)C(F)(F)C(F)(F)C(F)(F)C(F)(F)C(F)(F)F,inactive,
O=S(=O)(O)CCC(F)(F)C(F)(F)C(F)(F)C(F)(F)F,inactive,
O=C(O)C(F)(F)C(F)(F)C(F)(F)C(=O)O,inactive,
O=C(O)C(F)(F)C(F)(F)C(F)(F)C(F)(F)C(F)(F)C(F)(F)C(F)F,inactive,
CC(C)(C)c1cc(CCC(=O)NCCCCCCNC(=O)CCc2cc(C(C)(C)C)c(O)c(C(C)(C)C)c2)cc(C(C)(C)C)c1O,inactive,
OCC(O)CC(F)(F)C(F)(F)C(F)(F)C(F)(F)F (stereo not given),inactive,
O=C(Cl)C(F)(F)C(F)(F)C(F)(F)C(F)(F)C(F)(F)C(F)(F)C(F)(F)F,inactive,
OCC(F)(F)C(F)(F)C(F)(F)C(F)(F)C(F)(F)C(F)(F)CO,inactive,
CN(C(=O)C(F)(F)C(F)(F)C(F)(F)F)[Si](C)(C)C,inactive,
CCN(CC)c1ccc(C=O)cc1,inactive,
NCC(F)(F)C(F)(F)C(F)(F)C(F)(F)C(F)(F)C(F)(F)C(F)(F)C(F)(F)F,inactive,
FC(F)(F)C(F)(F)C(F)(F)C(F)(F)C(F)(F)C(F)(F)C(F)(F)CCI,inactive,
NCC(F)(F)C(F)(F)C(F)(F)C(F)(F)C(F)(F)C(F)(F)F,inactive,
C[Si](Cl)(Cl)CCC(F)(F)C(F)(F)C(F)(F)C(F)(F)C(F)(F)C(F)(F)F,inactive,
NC(=O)C(F)(F)C(F)(F)C(F)(F)C(F)(F)C(F)(F)C(F)(F)C(F)(F)F,inactive,
NC(=O)C(F)(F)C(F)(F)C(F)(F)F,inactive,
O=C(O)C(F)(F)OC(F)(F)C(F)(F)OC(F)(F)C(F)(F)OC(F)(F)F,inactive,
